# Test results taken from PubChem BioAssay (Tox21).
# Inconclusive results are not listed. Activity calls are given as the source filed them. Calls come from the whole dose curve.
# Assay: qHTS assay to identify small molecule agonists of the NFkB signaling pathway - cell viability counter screen (AID 1159515); note: nearly all actives have a fitted effect of over 55% in size
# Conditions: NFkB-bla ME-180 viability, CellTiter-Glo luminescence, 5 h; series mostly up to 61 µM
# Text: National Center for Advancing Translational Sciences [NCATS]
# NIH Chemical Genomics Center [NCGC]
# U.S. Environmental Protection Agency [EPA]
# National Institutes of Environmental Health Sciences [NIEHS]
# National Toxicology Program [NTP]
# U.S. Food and Drug Administration [FDA]
# Transcription factors and their stimulated target gene expression play pivotal roles across many cellular processes including responses to environmental stimuli. Proper regulation of associated pathways is critical to maintain cell health and function. Constitutive activation of transcription factor pathways has been implicated in tumors as it may block cellular functions such as apoptosis and lead to invasion and metastasis. One important transcription factor that stimulates gene expression in response to cytokines, UV radiation, and other stimuli is nuclear factor-kappa B (NFkB). To measure activation of the NFkB pathway, the CellSensor NFkB-bla ME-180 cell line (Life Technologies, Carlsbad, CA) that stably expresses beta-lactamase reporter gene under the regulation of a NF-kB response element was used. This assay allows measurement of the NFkB pathway activity induced by compounds in a ME-180 cell line. This system quantitates NF-kB activity using a FRET-based assay system where beta-lactamase expression disrupts FRET, allowing for fluorescent measurement of activity. This cell line has been used to screen the Tox21 10K compound library and to identify compounds that induce the NFkB pathway activity. The cytotoxicity of the Tox21 compound library against the NFkB-bla ME-180 cell line was tested in parallel by measuring cell viability using the CellTiter-Glo assay in the same wells.
# Tox21 Assay Protocol Summary:
# NFkB-bla ME-180 cells were dispensed at 2,000 cells/6 uL of assay medium per well into black wall/clear-bottom 1536-well plates using a Multidrop Combi (ThermoFisher Scientific, Waltham, MA) dispenser. After the assay plates were incubated at 37 C and 5% CO2 for an overnight, 23 nL of compounds dissolved in DMSO, positive controls or DMSO only was transferred to the assay plate by a Pintool station (Kalypsys, San Diego, CA). The assay plates were incubated at 37 C and 5% CO2 for 5 hr. One uL of LiveBLAzer B/G FRET substrate (Life Technologies) was added using a Flying Reagent Dispenser (Aurora Discovery, San Diego, CA) and the plates were incubated at room temperature for 1.5 hr. Fluorescence intensity (405 nm excitation, 460 nm and 530 nm emissions) was measured using an Envision plate reader (PerkinElmer, Shelton, CT). For cytotoxicity, 3 ul/well of CellTiter-Glo reagent was added into the assay plates using an FRD. After 30 min incubation at room temperature, the luminescence intensity was measured using a ViewLux plate reader (PerkinElmer).
row,SMILES,outcome
1,NS(=O)(=O)c1cc2c(cc1Cl)CN(C1CCCCC1)C2=O,inactive
2,CC(C)OC(=O)CCCCC(=O)OC(C)C,inactive
3,Cc1cc(NC(=O)C2=C(O)c3ccccc3S(=O)(=O)N2C)no1,inactive
4,CCN1CCc2nc(N)oc2CC1,inactive
5,CCCCNc1ccc(C(=O)OCCN(C)C)cc1,inactive
6,CC(=O)NCc1c(I)c(NC(C)=O)c(I)c(C(=O)O)c1I,inactive
7,CCCC/C=C\CCCCCCCCCC=O,inactive
8,CCCCCCCCCCl,inactive
9,CNS(=O)(=O)CCc1ccc2[nH]cc(C3CCN(C)CC3)c2c1,inactive
10,CC(C)CC(=O)O,inactive
11,CC(C)CC(C)CC(C)CC(C)COC(=O)c1ccccc1C(=O)OCC(C)CC(C)CC(C)CC(C)C (stereo not given),inactive
12,Cc1ccccc1N=O,inactive
13,CCn1ccc(NS(=O)(=O)c2ccc(N)cc2)nc1=O,inactive
14,NS(=O)(=O)c1ccc(NC(=O)CCC(=O)O)cc1,inactive
15,c1ccc2nccnc2c1,inactive
16,O=C(O)CCSSCCC(=O)O,inactive
17,CCO[Si](CCCS)(OCC)OCC,inactive
18,COC(=O)CCc1ccc(OCC(O)CNC(C)C)cc1 (stereo not given),inactive
19,CCOCCOCCOCC,inactive
20,ClCCCl,inactive

row,SMILES,outcome
1,O=C1c2cccc3c2[C@H](CCC3)CN1[C@@H]1CN2CCC1CC2,inactive
2,CC(C)=O,inactive
3,CC(=O)CCCCn1c(=O)c2c(ncn2C)n(C)c1=O,inactive
4,COc1cc(NS(=O)(=O)c2ccc(N)cc2)nc(OC)n1,inactive
5,Cc1ccc(S(=O)(=O)O)c(C)c1,inactive
6,OCCC(F)(F)C(F)(F)C(F)(F)C(F)(F)C(F)(F)C(F)(F)C(F)(F)C(F)(F)F,inactive
7,O=C(O)c1cc(Br)c(O)c(Br)c1,inactive
8,CC(CO)c1ccccc1 (stereo not given),inactive
9,COP(=O)(OC)OC(c1ccc(Cl)cc1)P(=O)(OC)OC (stereo not given),inactive
10,C=CCCCCCCCCCCCC,inactive
11,C[C@H](N)[C@H](O)c1cccc(O)c1,inactive
12,COc1ccc2c(c1)C(=O)N(CCc1ccc(S(=O)(=O)NC(=O)NC3CCCCC3)cc1)C(=O)C2(C)C,inactive
13,C=C(C)C(=O)OCCNC(C)(C)C,inactive
14,O=C(O)c1cc(Cl)cc([N+](=O)[O-])c1Cl,inactive
15,Oc1cn2c(n1)Nc1ccc(Cl)c(Cl)c1C2,inactive
16,O=S(=O)(O)c1cc(O)c2ccc(Nc3ccccc3)cc2c1,inactive
17,Cc1nc2n(c(=O)c1CCN1CCC(c3noc4cc(F)ccc34)CC1)CCC[C@H]2O,inactive
18,Cc1ccccc1OCC(O)CO (stereo not given),inactive
19,O=C1CC(c2ccc(Cl)cc2)CC(=O)N1,inactive
20,O=C(CS(=O)Cc1ccco1)NC/C=C\COc1cc(CN2CCCCC2)ccn1 (stereo not given),inactive
